In all, about 52,000 compounds went through this assay and about 4,300 (8.3%) were called active. The entries come from a sample that favours actives as a whole. Values without a mark were called inactive. Cut-off read from the data, not from the text of the source: active = survival mostly below about 52% (no sharp cut-off); inactive = mostly above about 56%.

The test system of the experiment is DeltatarO mutant. Kind of experiment: growth inhibition of S. aureus wild type versus tarO mutant, primary screen, teichoic acid synthesis inhibitors, RN4220, OD600 (AID 463173). The settings on record: OD600, 18 h, active compounds read low, screened at 18.75 µg/mL (by protocol).
As for `CCOC(=O)c1noc2ncn(CC(=O)Nc3cc(Cl)ccc3OC)c(=O)c12`, the survival is 92%.

With `CCn1c(=O)c2cc(C(=O)NCCCOC)sc2c2ccccc21`, the survival was 103%.

`CCOC(=O)c1c(NC(=O)c2ccccc2OCC)sc2c1CCC(CC)C2` (stereo not given): the survival is -2% (active).

On to `COc1cc(OC)cc(C(=O)N2CCN(C(=O)COc3ccc(C)cc3)CC2)c1`, for which the survival was 57%.

Consider `Cc1ccc2nc(-c3cccs3)c(Nc3ccc4c(c3)OCCO4)n2c1`, for which the survival was 99%.

Consider `O=S(=O)(c1ccc(F)cc1)N1CCCCC1`, for which the survival is 86%.

Consider `Cc1cc2c(cc1S(=O)(=O)NCc1ccc(N(C)C)cc1)OCC(=O)N2`, for which the survival is 80%.

Consider `Cc1cccc(CS(=O)(=O)Cc2ccc(C(=O)NCc3ccccc3)o2)c1`, for which the survival was 124%.

In the case of `O=c1c2cnn(-c3ccc(Cl)cc3)c2ncn1Cc1ccc(Cl)cc1Cl`, the survival was 102%.

As for `Cn1ccc2c(OCC(=O)Nc3ccc(OC(F)(F)F)cc3)cccc2c1=O`, the survival was 95%.

As for `O=C(Nc1ccc(Br)cc1F)C1CCN(c2nc3ccccc3[nH]2)CC1`, the survival is 102%.

On to `COc1ccc(CNc2nc(-c3ccc(OC)c(OC)c3)cc(C(F)(F)F)n2)cc1`, for which the survival is 11% (active).

On to `CN(CC(=O)Nc1cccc(F)c1)S(=O)(=O)c1ccc2c(c1)n(C)c(=O)c(=O)n2C`, for which the survival was 102%.

As for `Cc1ccc(NC(=O)Cn2nc(-c3ccc(Cl)cc3)c3ccccc3c2=O)cc1`, the survival is 38% (active).

Turning to `CC(C)C12CN3CC(C(C)C)(CN(C1)C3c1ccc(OCc3ccccc3)cc1)C2=O` (stereo not given), the survival was 85%.

As to `COc1ccc(NC(=O)c2cnc(N3CCCCC3)c3ccccc23)cc1Cl`, the survival is 78%.

On to `COc1ccc(-c2nn(-c3ccc(F)cc3F)c3c2cnc2ccc(F)cc23)cc1`, for which the survival is 79%.

Consider `Cc1cc(C)n(C(C)CC(=O)Nc2cccc(C#N)c2)n1` (stereo not given), for which the survival was 78%.

`O=C(CSc1ncc2c(n1)-c1ccccc1N(Cc1ccc(F)cc1)S2(=O)=O)NCc1ccccc1`: the survival was 87%.

With `CCn1c(C(=O)N2CCC(C(=O)N3CCN(c4cc(C)ccc4C)CC3)CC2)cc2sccc21`, the survival is 51%.

As to `COc1ccc(-c2cc(C(F)(F)F)nc(-n3nc(C(F)(F)F)cc3C)n2)cc1`, the survival is 16% (active).

As to `COC(=O)c1ccc(N2C(=O)c3ccc(N)cc3C2=O)cc1`, the survival was 73%.

Regarding `CCCC(=O)NCCc1ccc(F)cc1`, the survival is 119%.

Take `Cc1ccc(N2C(=O)CS(=O)(=O)C23C(=O)N(Cc2ccccc2F)c2ccccc23)cc1Cl` (stereo not given): the survival was 60%.

As for `CCN(CCCNC(=O)c1cc2c(=O)n(CC)c3ccccc3c2s1)c1ccccc1`, the survival is 47% (active).

The values are drawn from PubChem BioAssay AID463173 (ICCB-Longwood Screening Facility, Harvard Medical School, 2010).
